“And” between values parts separate entries of the source, which are not always exact repeats. Identical values can stand only once. Among all 16,000 compounds or so, about 4,000 (25%) were called active. Roughly 26% stayed inconclusive and do not appear here. A selection follows. Values without a mark were called inactive. Calls follow the shape of the dose curve; as a rule, active = well fitted curve in the direction sought with a large enough effect; inconclusive = small, poorly fitted or top-dose-only effect, or effect the other way; inactive = no such curve, though single readings can be large or run the other way.

As a reminder, the AC50 is the concentration at which the activity in the assay is half-maximal.
% is scaled to controls: 0 for no effect and ±100 for the full control effect.

The target in the experiment is Cytochrome P450 2C9 (Homo sapiens) (UniProt P11712). Kind of experiment: Cytochrome panel assay with activity outcomes. Conditions: recombinant CYP, pro-luciferin dealkylation, luminescence, p450-cyp2c9; series mostly up to 57.1 µM.
Chain of Cytochrome P450 2C9 (Homo sapiens) (P11712 whole entry, looked up): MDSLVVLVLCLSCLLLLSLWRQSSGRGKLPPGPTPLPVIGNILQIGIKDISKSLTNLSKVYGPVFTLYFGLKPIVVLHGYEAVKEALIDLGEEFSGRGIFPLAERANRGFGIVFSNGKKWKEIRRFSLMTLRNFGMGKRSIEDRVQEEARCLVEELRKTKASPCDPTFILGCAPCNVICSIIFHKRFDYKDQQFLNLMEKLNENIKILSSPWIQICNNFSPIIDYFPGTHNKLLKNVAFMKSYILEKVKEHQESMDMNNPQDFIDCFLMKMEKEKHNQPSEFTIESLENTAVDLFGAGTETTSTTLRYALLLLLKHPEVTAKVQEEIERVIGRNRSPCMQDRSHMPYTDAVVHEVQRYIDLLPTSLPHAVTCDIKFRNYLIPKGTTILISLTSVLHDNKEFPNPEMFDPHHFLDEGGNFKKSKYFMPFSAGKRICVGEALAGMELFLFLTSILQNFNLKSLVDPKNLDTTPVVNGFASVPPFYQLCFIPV
Turning to `c1ccc(/C(=N/Nc2nc3ccccc3s2)c2ccccn2)cc1`, the activity, negative = inhibition was -23.7% [at 11.4 µM].

On to `O=C(c1csnn1)N1CCC2(CC1)CN(c1cccc(-c3ccccc3)c1)C2`, for which the AC50 entry is “inactive”.

On to `O[C@@H](COc1cccc2ccccc12)CN1CCOCC1`, for which the activity, negative = inhibition was 5.45% [at 11.4 µM].

Turning to `C(/C=C\c1ccccc1)=Nc1ccc2c(c1)Cc1ccccc1-2`, the activity, negative = inhibition is -24.1% [at 11.4 µM].

On to `CC(=O)Nc1nc(NC(C)=O)c2[nH]c(CO)nc2n1`, for which the activity, negative = inhibition was 15.3% [at 11.4 µM].

`O=C(N/N=C/c1cccc(Oc2ccccc2)c1)c1cccc(Br)c1`: the AC50 is 7.08 µM (active).

On to `CCCC[C@@H]1C[C@H]1C(NC(=O)c1cccnc1)c1ccc(-c2ccccc2)cc1` (some centres undefined), for which the concentration at half-maximal activity (AC50) was 5.01 µM (active).

Take `CN(C(=O)C(Cl)Cl)c1ccc(OC(=O)c2ccco2)cc1`: the activity, negative = inhibition is 7.39% [at 25.6 µM].

On to `CC(=O)Nc1ccccc1C(=O)C(=O)O`, for which the AC50 entry is “inactive”.

In the case of `CC1CC2(CCCCC2)N2C(=O)C(=O)c3cccc1c32` (centres undefined), the AC50 is 5.01 µM (active).

With `C=CCNCCOCCOc1ccc(C)cc1[N+](=O)[O-]`, the AC50 result is “inactive”.

On to `O=[N+]([O-])/C=C/c1cn(Cc2ccccc2)c2ccccc12`, for which the AC50 is 11.2 µM (active).

`COc1cccc(Cn2c(=O)c(-c3ccccc3)nc3cnc(N4CCNCC4)nc32)c1`: the AC50 was 12.6 µM (active).

As for `OC1(c2ccc(OC(F)F)cc2)CSC(=Nc2cccnc2)N1C1CC1` (centres undefined), the AC50 was 5.01 µM (active).

Consider `CC(C)(Sc1ccc(CCN(CCCCC2CCCCC2)C(=O)NC2CCCCC2)cc1)C(=O)O`, for which the AC50 entry is “inactive”.

Consider `Cc1c(C)c(C)c(CC2(C)CSC2)c(CC2(C)CSC2)c1C`, for which the activity, negative = inhibition is 11.8% [at 11.4 µM].

`CC(C)c1ccc(Cn2ccc3c4c(N)nc(NC5CC5)nc4ccc32)cc1`: the AC50 entry is “inactive”.

Consider `Nc1nc(-c2cccc([N+](=O)[O-])c2)cc(-c2cc(-c3cccc([N+](=O)[O-])c3)nc(N)n2)n1`, for which the activity, negative = inhibition is 20.9% [at 11.4 µM].

Take `COc1ccc(S(=O)(=O)N2CC3C4C=CC(C4)C3C2)cc1` (centres undefined): the AC50 was 14.1 µM (active).

Consider `CCCc1nc2sc3ccccc3c(=O)c2c(=O)n1CCOC`, for which the AC50 entry is “inactive”.

In the case of `C[C@@H](c1ccccc1)N1C(=O)[C@H]2[C@H]3[C@H](O)[C@H](O)C/C(=N/OC[C@@H](O)COCc4ccco4)[C@H]3CC[C@@H]2C1=O`, the activity, negative = inhibition is 10.7% [at 11.4 µM].

On to `COc1cc2ccccc2cc1C(=O)Nc1ccc(S(=O)(=O)Nc2cc(C)on2)cc1`, for which the AC50 is 12.6 µM (active).

As for `C[C@@](N)(Cc1ccc(O)c(O)c1)C(=O)O`, the AC50 entry was “inactive”.

As to `CC(C)CN1CCCC2(CCN(C(=O)c3cnccn3)CC2)C1`, the AC50 result is “inactive”.

On to `Cc1ccc(Cn2ccc(NC(=O)c3cc4nc(-c5ccco5)cc(C(F)(F)F)n4n3)n2)cc1`, for which the AC50 result was “inactive”.

For the compound `O=C(O)CCC(O)=C1S(=O)(=O)OCCOS1(=O)=O`, the activity, negative = inhibition was 8.09% [at 11.4 µM].

Turning to `Cc1ccccc1S(=O)(=O)O[C@@H]1NS(=O)(=O)c2ccccc21`, the activity, negative = inhibition was 20.8% [at 11.4 µM].

As for `O=C1[C@H]2[C@H]3[C@H](O)[C@H](O)C/C(=N/OC[C@@H](O)COCc4ccco4)[C@H]3CC[C@@H]2C(=O)N1C[C@@H]1CCCO1`, the activity, negative = inhibition is 7.75% [at 11.4 µM].

With `COc1ccc2c(c1)-c1ccccc1S(=O)(=O)N2C`, the AC50 is 14.1 µM (active).

Regarding `CCOC(=O)CCN1C(=O)[C@H]2[C@@H]3[C@H](O)[C@H](O)CC(=O)[C@H]3CC[C@H]2C1=O`, the activity, negative = inhibition was 14.8% [at 11.4 µM] and 4.05% [at 11.4 µM].

As to `Cc1cc(N)c2ccccc2[n+]1CCCCCCCCCC[n+]1c(C)cc(N)c2ccccc21`, the AC50 result is “inactive”.

Regarding `O=S(=O)(O)c1ccc(N=Nc2ccccc2)cc1`, the activity, negative = inhibition was -1.61% [at 11.4 µM].

As for `CCOc1ccccc1NC(=O)CSc1nnc(-c2cnccn2)n1C`, the AC50 entry was “inactive”.

On to `CC(=O)[C@@H](C)CCO[C@@]1(C)OCC[C@@H]1C`, for which the activity, negative = inhibition is -15.7% [at 11.4 µM].

As to `CN(Cc1ccco1)c1ncnc2ccc(-c3ccoc3)cc12`, the activity, negative = inhibition is -10.5% [at 2.29 µM].

`Cc1cccc(N2CCN(c3ccc(NC(=O)/C=C(/C(=O)O)c4ccccc4)cc3)CC2)c1`: the AC50 result is “inactive”.

With `Cc1cccc(NC(=S)N2CCC(N(C)CC3CCCO3)CC2)c1C` (centres undefined), the AC50 result is “inactive”.

Consider `Cc1ccccc1-c1nc(Nc2ccncc2)c2ccccc2n1`, for which the activity, negative = inhibition was -3.63% [at 2.29 µM].

On to `CN(C)c1ncc2nc(-c3cc(F)cc(F)c3)c(=O)n(C[C@H]3CCCO3)c2n1`, for which the AC50 result was “inactive”.

Consider `O=C1C2=C(NC(=S)NC2c2ccc(Cl)cc2)NC(c2ccc(Cl)cc2)N1c1ccc(Cl)cc1` (centres undefined), for which the AC50 is 11.2 µM (active).

In the case of `O=C(c1cnccn1)N1CCC[C@@]2(CCN(c3cccc(-c4ccccc4)c3)C2)C1`, the AC50 is 7.94 µM (active).

In the case of `COc1cccc(Cn2c(=O)c(-c3cccc(C#N)c3)nc3cnc(N4CCN(C)CC4)nc32)c1`, the AC50 result was “inactive”.

Turning to `ON(CCc1ccncc1)Cc1ccccc1`, the AC50 is 3.98 µM (active).

As to `N[C@H](Cn1ccc(=O)n(Cc2ccccc2C(=O)O)c1=O)C(=O)O`, the AC50 entry is “inactive”.

With `CC(C)N(C(=O)CSc1nc2ccccc2n1-c1ccccc1)C(C)C`, the AC50 was 15.8 µM (active).

Turning to `Cc1ccc([N+](=O)[O-])cc1NC(=S)NC(=O)CC(C)(C)C`, the half-maximal activity concentration (AC50) is 2.24 µM (active).

As for `COc1ccc(C)cc1NC(=O)CCC(=O)Nc1nnc(C(F)(F)F)s1`, the AC50 was 1.26 µM (active).

Take `CC(C)CO/N=C1/C[C@@H](O)[C@@H](O)[C@@H]2[C@@H]3C(=O)N([C@@H](C)c4ccccc4)C(=O)[C@H]3CC[C@@H]12`: the activity, negative = inhibition was -15.7% [at 11.4 µM].

With `CO/N=C(\C(=O)N[C@@H]1C(=O)N2C(C(=O)O)=C(COC(C)=O)CS[C@@H]12)c1csc(N)n1`, the AC50 entry is “inactive”.

As for `CC(=NC1CCCCC1)c1ccccc1O`, the activity, negative = inhibition is -0.794% [at 11.4 µM].

`O=c1c2ccccc2nnn1CSc1ccc2c(c1)OCCO2`: the AC50 was 7.94 µM (active).

As for `CN[C@@H](c1ccncc1)[C@@H](NC)c1ccncc1`, the activity, negative = inhibition is -8.04% [at 11.4 µM].

In the case of `CNNCc1ccc(C(=O)NC(C)C)cc1`, the AC50 entry is “inactive”.

On to `COc1ccc2nc(SCC(=O)Nc3ccc4c(c3)OCCO4)[nH]c2c1`, for which the AC50 is 2.24 µM (active).

`CCNc1ncc2nc(-c3cccc(C#N)c3)c(=O)n(CCC#N)c2n1`: the AC50 entry was “inactive”.

With `CCC(=O)N[C@@H]1Cc2ccccc2[C@@H](c2ccccc2)C1`, the AC50 entry was “inactive”.

In the case of `NNC(=O)c1nn(-c2ccc(Cl)cc2)ccc1=O`, the AC50 result is “inactive”.

As for `CSc1nncc(/C(C)=N\Nc2ccccc2)n1`, the AC50 is 4.47 µM (active).

As to `Oc1cccc(-c2nc3c4c(ncn3n2)-c2ccccc2CC42CCCC2)c1`, the AC50 is 7.08 µM (active).

(Values after PubChem BioAssay AID1851 (National Center for Advancing Translational Sciences (NCATS), 2009).)
